This note sets out measurements from PubChem BioAssay AID743446 (Broad Institute, 2014).

Molecules are shown by their SMILES. Potency and affinity values are given separately. Activity calls are given as the source filed them. The rule behind the calls is not given here.

This assay can be described thus: HEK293 cell cytotoxicity, dose response, cytotoxicity control, plate reader, cherry-picked samples (AID 743446). The following applies: hits give low values; at 26 µM unless noted.
For `Cc1ccc(NC(=O)c2ncn(CC(=O)N3CCN(c4ccccn4)CC3)n2)cc1C`, the max activity was -13.4% [at 0.195 µM] (inactive).

In the case of `COCCCNc1ccn2nc(-c3ccccc3)cc2n1`, the max activity was 42.6% [at 12 µM] (inactive).

`C[C@H](CO)N1C[C@H](C)[C@H](CN(C)C(=O)Nc2cccc3ccccc23)OCCCC[C@H](C)Oc2ccc(NC(=O)CCC(F)(F)F)cc2C1=O`: the max activity is 78.9% (inactive).

Take `C[C@H](CO)N1C[C@H](C)[C@H](CN(C)Cc2ccc(C(F)(F)F)cc2)Oc2ccc(NC(=O)Nc3ccc(F)cc3)cc2C1=O`: the max activity was -29.9% (inactive).

In the case of `COC(=O)c1ccc(Nc2cc(C)nc3ccc(C)cc23)cc1`, the max activity was -31.7% [at 12 µM] (inactive).

Regarding `C[C@H](CO)N1C[C@H](C)[C@H](CN(C)S(=O)(=O)c2ccc(C(F)(F)F)cc2)OCc2ccccc2-c2c(n(C)c3ccccc23)C1=O`, the max activity is -10.7% [at 1.6 µM] (inactive).

With `COc1ccc(-c2cc3nc(CCl)[nH]c(=O)c3s2)cc1`, the max activity was -60.9% (inactive).

Consider `C[C@H](CO)N1C[C@H](C)[C@@H](CN(C)C(=O)Nc2ccc3c(c2)OCO3)Oc2c(cccc2N(C)C)C1=O`, for which the max activity is -7.24% [at 0.8 µM] (inactive).

For `C[C@@H]1CN([C@H](C)CO)C(=O)c2c(c3ccccc3n2C)-c2ccccc2CO[C@@H]1CN(C)S(=O)(=O)c1ccc(C(F)(F)F)cc1`, the max activity was -8.56% (inactive).

For `Cc1ccc(-c2nc(-c3ccncc3)no2)cc1C`, the max activity was -14.8% (inactive).

As for `COc1ccccc1CNS(=O)(=O)c1ccc(N2CCCC2)cc1Br`, the max activity is -9.37% (inactive).

With `CCc1nnc2cccc(Cl)n12`, the max activity is -9.24% [at 1.6 µM] (inactive).

Regarding `N#C[C@@H]1[C@H](c2ccc(C#Cc3ccccc3F)cc2)[C@@H](CO)N1C(=O)C1CCCC1`, the max activity is -15.6% (inactive).

As to `O=C(O)c1ccc(N/N=C/c2ccc3ncccc3c2)cc1`, the max activity is 14.9% [at 12 µM] (inactive).

Regarding `Cc1ccc(-c2cc(C(=O)N3CCOCC3)no2)cc1`, the max activity was -12% [at 6 µM] (inactive).

`Cc1cc(C(=O)COC(=O)C2CC2)c(C)n1-c1ccc(F)cc1`: the max activity was 9.72% [at 12 µM] (inactive).

For `Cc1ccccc1C(=O)Nc1nnc(-c2ccco2)s1`, the max activity was -13.7% [at 12 µM] (inactive).

Regarding `CCN(CC)S(=O)(=O)c1cc(C(=O)OCC(=O)Nc2ccc(-c3nc4ccc(C)cc4s3)cc2)ccc1F`, the max activity was -18.3% (inactive).

Take `COc1cc(NC(=O)c2cccc3c(-c4cnn(C)c4)coc23)cc(OC)c1OC`: the max activity was -34.1% (inactive).

In the case of `CN(C)c1ccc(C2NC(=O)c3ccccc3N2)cc1` (stereo not given), the max activity was 20.5% [at 0.1 µM] (inactive).

With `C[C@H](CO)N1C[C@H](C)[C@H](CN(C)Cc2ccccc2)Oc2c(NS(=O)(=O)c3cn(C)cn3)cccc2C1=O`, the max activity is 13% [at 1.6 µM] (inactive).

For `O=C1OCCC1Sc1nnc(-c2ccc(Cl)cc2Cl)o1` (stereo not given), the max activity is 7.96% [at 0.8 µM] (inactive).

On to `CC1CCCN(c2ncnc3c2cnn3-c2ccccc2)C1` (stereo not given), for which the max activity was -23.6% [at 12 µM] (inactive).

For `CC(=O)Nc1cccc(-c2ccnc3c2CC(C(=O)NCc2cccnc2)O3)c1` (stereo not given), the max activity was 0% [setting not given] (inactive).

On to `Cc1ccc(NC(=O)c2cnn(-c3ccccc3)c2C)cc1C`, for which the max activity is 11.5% [at 0.05 µM] (inactive).
